Data on five molecules can be found in PubChem BioAssay.

The source made the active and inactive calls.

Assay [1] in a line: small molecules captured by biotinylated probe aFSTL3 – biochemical, small-molecule microarray, fluorescence 635/667, stem cell growth factor project, primary screen (AID 1064).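 Note: measures binding of the biotinylated anti-FSTL3 antibody to printed compounds.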 The note with it: higher = more signal.
A short description of assay [2]: binders from COS7 lysate, DM2A8 probe, primary screen, torsin A project, cell lysate, small-molecule microarray, fluorescence 635/667 (AID 1065). The note with it: higher = more signal, COS7 lysate expressing mutant human TOR1A.
The nature of assay [3]: small molecules captured by biotinylated probe aFGF2 – biochemical, small-molecule microarray, fluorescence 635/667, stem cell growth factor project, primary screen (AID 1067).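 Note: measures binding of biotinylated aFGF2 protein to printed compounds on slides; z-score merges feature fluorescence and signal-to-noise across triplicate slides.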 The conditions noted are these: higher = more signal.
Assay [4] is described as follows: small molecules captured by biotinylated probe aFGF10 – biochemical, small-molecule microarray, fluorescence 635/667, stem cell growth factor project, primary screen (AID 1071).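 Note: score merges 667 nm spot intensity and signal to noise from triplicate slides.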 The note with it: higher = more signal.
The target in assay [5] is Neurogenic locus notch homolog protein 2 (Homo sapiens) (UniProt Q04721). The assay can be described thus: small molecules binding Notch2 protein – biochemical, small-molecule microarray, 635 nm fluorescence, stem cell growth factors, primary screen (AID 1073). The note with it: higher = more signal.
Neurogenic locus notch homolog protein 2 (Homo sapiens), sequence (Q04721 whole entry, looked up, canonical isoform): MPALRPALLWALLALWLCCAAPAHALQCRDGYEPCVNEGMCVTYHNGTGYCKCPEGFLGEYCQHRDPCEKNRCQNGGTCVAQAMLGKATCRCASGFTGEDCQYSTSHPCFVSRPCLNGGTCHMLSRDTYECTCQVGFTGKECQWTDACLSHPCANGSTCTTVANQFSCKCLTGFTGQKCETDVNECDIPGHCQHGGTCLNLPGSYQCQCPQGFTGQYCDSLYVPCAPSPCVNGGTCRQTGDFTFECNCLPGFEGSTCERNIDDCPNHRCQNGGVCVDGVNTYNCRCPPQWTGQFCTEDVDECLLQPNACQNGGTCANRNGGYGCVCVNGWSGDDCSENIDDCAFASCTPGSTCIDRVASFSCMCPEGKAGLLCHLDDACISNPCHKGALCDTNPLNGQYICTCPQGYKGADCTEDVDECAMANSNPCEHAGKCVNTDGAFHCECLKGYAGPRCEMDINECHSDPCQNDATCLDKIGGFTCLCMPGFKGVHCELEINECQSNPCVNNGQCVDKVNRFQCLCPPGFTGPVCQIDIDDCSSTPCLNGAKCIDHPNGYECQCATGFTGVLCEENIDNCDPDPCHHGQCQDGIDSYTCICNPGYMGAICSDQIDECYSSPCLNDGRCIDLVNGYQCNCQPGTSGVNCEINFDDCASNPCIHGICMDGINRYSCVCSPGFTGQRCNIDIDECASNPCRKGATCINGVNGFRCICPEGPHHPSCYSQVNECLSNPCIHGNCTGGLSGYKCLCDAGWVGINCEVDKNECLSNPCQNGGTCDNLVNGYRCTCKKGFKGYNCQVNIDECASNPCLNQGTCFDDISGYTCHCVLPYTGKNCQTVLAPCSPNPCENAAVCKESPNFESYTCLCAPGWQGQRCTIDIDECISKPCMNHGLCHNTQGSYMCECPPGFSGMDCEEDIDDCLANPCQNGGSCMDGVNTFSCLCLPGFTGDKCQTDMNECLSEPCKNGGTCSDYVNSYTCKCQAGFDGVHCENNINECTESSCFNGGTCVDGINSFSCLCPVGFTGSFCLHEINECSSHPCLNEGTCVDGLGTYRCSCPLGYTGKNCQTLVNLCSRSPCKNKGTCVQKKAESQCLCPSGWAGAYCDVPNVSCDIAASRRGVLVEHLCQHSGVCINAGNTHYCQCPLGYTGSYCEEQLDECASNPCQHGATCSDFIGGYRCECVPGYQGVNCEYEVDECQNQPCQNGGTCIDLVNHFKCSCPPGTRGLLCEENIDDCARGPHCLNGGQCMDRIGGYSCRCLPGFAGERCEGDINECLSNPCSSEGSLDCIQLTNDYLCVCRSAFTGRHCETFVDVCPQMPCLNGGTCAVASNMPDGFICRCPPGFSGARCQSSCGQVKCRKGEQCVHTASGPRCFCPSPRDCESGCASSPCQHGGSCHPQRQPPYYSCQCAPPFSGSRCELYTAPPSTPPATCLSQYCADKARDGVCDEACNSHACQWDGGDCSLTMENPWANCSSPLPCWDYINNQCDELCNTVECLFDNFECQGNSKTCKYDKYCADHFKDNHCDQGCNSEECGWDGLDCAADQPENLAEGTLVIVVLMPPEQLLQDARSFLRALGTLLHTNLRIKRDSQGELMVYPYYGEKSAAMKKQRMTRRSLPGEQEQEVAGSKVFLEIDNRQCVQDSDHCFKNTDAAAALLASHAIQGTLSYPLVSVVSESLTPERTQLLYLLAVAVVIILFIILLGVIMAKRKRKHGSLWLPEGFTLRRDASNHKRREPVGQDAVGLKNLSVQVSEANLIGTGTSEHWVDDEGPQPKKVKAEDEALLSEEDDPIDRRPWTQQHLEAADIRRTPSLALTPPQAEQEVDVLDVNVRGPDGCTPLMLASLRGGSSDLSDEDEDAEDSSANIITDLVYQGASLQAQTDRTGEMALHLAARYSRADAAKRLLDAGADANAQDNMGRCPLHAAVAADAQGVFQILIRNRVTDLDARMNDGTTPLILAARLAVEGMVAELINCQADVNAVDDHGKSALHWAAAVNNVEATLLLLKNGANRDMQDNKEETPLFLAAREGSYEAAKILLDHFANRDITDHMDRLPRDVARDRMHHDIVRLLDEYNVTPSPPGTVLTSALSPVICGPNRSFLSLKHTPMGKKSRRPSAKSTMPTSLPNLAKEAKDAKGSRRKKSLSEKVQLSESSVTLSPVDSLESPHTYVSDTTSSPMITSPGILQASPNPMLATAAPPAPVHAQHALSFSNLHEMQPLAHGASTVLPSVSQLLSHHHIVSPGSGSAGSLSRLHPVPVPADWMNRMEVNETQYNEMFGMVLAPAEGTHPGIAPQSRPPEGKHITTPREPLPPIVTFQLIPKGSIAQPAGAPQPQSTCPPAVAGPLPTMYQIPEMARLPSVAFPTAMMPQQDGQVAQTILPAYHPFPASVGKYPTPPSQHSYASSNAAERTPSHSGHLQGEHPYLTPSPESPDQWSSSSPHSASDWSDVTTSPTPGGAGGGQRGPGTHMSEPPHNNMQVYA
Assay [6] has as its target Pro-neuregulin-1, membrane-bound isoform (Homo sapiens) (UniProt Q02297). The assay can be described thus: small molecules binding neuregulin-1 protein – biochemical, small-molecule microarray, fluorescence 635/667, psychiatric disease protein project, primary screen (AID 1075).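 Note: score combines 667 nm spot fluorescence with signal to noise.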 The conditions noted are these: NRG1 binding, 635 nm fluorescence, higher = more signal.
Assay [7] deals with Neuregulin-1 EGF-like domain. Description: small molecules binding NRG1 EGF domain – biochemical, small-molecule microarray, 635 nm fluorescence, primary screen (AID 1081).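 Note: binding of the protein to compounds printed on small-molecule microarray slides.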 The conditions noted are these: higher = more signal.
Assay [8] is described as follows: FRG1 expression reporter modulators in myotubes – cell-based, C2C12 myotubes, firefly/Renilla luciferase, luminescence, FRG1 inhibition for FSHD, primary screen (AID 1084). The conditions noted are these: FRG1 promoter luciferase, higher = more signal, called active from +8 up or from −8 down.
A short description of assay [9]: small molecules captured by biotinylated probe aFST – biochemical, small-molecule microarray, fluorescence 635/667, stem cell growth factor project, primary screen (AID 1086).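 Note: score merges 667 nm fluorescence with signal-to-noise of each printed compound spot.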 The conditions noted are these: higher = more signal.
Assay [10] is described as follows: binders of probe aHhip on microarray, primary screen, stem cell growth factor project, biochemical, small-molecule microarray, fluorescence 635/667 (AID 1087).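 Note: score merges spot fluorescence at 667nm with spot signal to noise ratio.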 The conditions noted are these: higher = more signal.
The subject of assay [11] is PRMT1 (protein arginine N-methyltransferase 1). Description: small molecules binding arginine methyltransferase PRMT1 – biochemical, small-molecule microarray, 635 nm fluorescence, primary screen (AID 1088).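 Note: binding of Prmt1 protein to compounds spotted on small-molecule microarray slides.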 The note with it: higher = more signal.
Assay [12] is described as follows: growth effects on S. cerevisiae YJM789 – YJM789 clinical isolate, OD600, 24 h, basal, primary screen (AID 1089).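 Note: growth of clinical yeast isolate S. cerevisiae YJM 789 seeded 1000 cells per well; test concentration not given here.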 The note with it: higher = more signal, called active from +8 up or from −8 down.
Assay [13] in a line: S. pombe growth modifiers, basal conditions – strain 972, OD600, 24 h, no modulator, primary screen (AID 1090).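 Note: basal condition with compound alone and no growth modifier present; test concentration not given here.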 The conditions noted are these: S. pombe 972 growth, higher = more signal, called active from +8 up or from −8 down.
Assay [14] is described as follows: budding yeast growth modifiers under rapamycin – strain BY4716, OD600, 96 h, primary screen (AID 1091). Note: test concentration not given here. The note with it: S. cerevisiae BY4716 + rapamycin, higher = more signal, called active from +8 up or from −8 down.
Assay [15] deals with Torsin-1A-interacting protein 2 (Homo sapiens) (UniProt Q8NFQ8). The assay can be described thus: small molecules binding lysate-expressed LULL1 – cell lysate, human LULL1 lysate, 635/667 nm fluorescence, primary screen (AID 1092).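 Note: probe is lysate of COS7 cells overexpressing human LULL1; score merges per-feature 667 nm fluorescence with signal-to-noise.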 The conditions noted are these: small-molecule microarray, hLULL1 lysate binding, 635 nm fluorescence; higher = more signal.
A short description of assay [16]: optical density change of DRC41 E. coli – strain DRC41, OD650, 24 h, E. coli filamentation project, primary screen (AID 1093).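 Note: MC1000 strain lacking acrAB efflux and sulA so SOS filamentation is blocked; test concentration not given here.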 The conditions noted are these: E. coli DRC41 growth, higher = more signal, called active from +8 up or from −8 down.
Assay [17] is described as follows: probe aLefty2 binding to arrayed compounds – biochemical, biotinylated probe, 635/667 nm fluorescence, primary screen (AID 1094).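 Note: score merges spot fluorescence near 667 nm with spot signal-to-noise ratio.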 The conditions noted are these: small-molecule microarray, higher = more signal.
In assay [18] the test system is Noggin (protein binding on small-molecule microarray). The assay can be described thus: small molecules binding Noggin protein – biochemical, 635/667 nm fluorescence, primary screen (AID 1095).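 Note: score merges 667 nm feature fluorescence with signal to noise over triplicate slides.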 The conditions noted are these: 635 nm fluorescence, higher = more signal.
The target of assay [19] is Neurogenic locus notch homolog protein 3 (Homo sapiens) (UniProt Q9UM47). The assay can be described thus: small molecules binding NOTCH3 protein – biochemical, 635/667 nm fluorescence, primary screen (AID 1096). The note with it: small-molecule microarray, 635 nm fluorescence, higher = more signal.
Neurogenic locus notch homolog protein 3 (Homo sapiens), sequence (Q9UM47 whole entry, looked up): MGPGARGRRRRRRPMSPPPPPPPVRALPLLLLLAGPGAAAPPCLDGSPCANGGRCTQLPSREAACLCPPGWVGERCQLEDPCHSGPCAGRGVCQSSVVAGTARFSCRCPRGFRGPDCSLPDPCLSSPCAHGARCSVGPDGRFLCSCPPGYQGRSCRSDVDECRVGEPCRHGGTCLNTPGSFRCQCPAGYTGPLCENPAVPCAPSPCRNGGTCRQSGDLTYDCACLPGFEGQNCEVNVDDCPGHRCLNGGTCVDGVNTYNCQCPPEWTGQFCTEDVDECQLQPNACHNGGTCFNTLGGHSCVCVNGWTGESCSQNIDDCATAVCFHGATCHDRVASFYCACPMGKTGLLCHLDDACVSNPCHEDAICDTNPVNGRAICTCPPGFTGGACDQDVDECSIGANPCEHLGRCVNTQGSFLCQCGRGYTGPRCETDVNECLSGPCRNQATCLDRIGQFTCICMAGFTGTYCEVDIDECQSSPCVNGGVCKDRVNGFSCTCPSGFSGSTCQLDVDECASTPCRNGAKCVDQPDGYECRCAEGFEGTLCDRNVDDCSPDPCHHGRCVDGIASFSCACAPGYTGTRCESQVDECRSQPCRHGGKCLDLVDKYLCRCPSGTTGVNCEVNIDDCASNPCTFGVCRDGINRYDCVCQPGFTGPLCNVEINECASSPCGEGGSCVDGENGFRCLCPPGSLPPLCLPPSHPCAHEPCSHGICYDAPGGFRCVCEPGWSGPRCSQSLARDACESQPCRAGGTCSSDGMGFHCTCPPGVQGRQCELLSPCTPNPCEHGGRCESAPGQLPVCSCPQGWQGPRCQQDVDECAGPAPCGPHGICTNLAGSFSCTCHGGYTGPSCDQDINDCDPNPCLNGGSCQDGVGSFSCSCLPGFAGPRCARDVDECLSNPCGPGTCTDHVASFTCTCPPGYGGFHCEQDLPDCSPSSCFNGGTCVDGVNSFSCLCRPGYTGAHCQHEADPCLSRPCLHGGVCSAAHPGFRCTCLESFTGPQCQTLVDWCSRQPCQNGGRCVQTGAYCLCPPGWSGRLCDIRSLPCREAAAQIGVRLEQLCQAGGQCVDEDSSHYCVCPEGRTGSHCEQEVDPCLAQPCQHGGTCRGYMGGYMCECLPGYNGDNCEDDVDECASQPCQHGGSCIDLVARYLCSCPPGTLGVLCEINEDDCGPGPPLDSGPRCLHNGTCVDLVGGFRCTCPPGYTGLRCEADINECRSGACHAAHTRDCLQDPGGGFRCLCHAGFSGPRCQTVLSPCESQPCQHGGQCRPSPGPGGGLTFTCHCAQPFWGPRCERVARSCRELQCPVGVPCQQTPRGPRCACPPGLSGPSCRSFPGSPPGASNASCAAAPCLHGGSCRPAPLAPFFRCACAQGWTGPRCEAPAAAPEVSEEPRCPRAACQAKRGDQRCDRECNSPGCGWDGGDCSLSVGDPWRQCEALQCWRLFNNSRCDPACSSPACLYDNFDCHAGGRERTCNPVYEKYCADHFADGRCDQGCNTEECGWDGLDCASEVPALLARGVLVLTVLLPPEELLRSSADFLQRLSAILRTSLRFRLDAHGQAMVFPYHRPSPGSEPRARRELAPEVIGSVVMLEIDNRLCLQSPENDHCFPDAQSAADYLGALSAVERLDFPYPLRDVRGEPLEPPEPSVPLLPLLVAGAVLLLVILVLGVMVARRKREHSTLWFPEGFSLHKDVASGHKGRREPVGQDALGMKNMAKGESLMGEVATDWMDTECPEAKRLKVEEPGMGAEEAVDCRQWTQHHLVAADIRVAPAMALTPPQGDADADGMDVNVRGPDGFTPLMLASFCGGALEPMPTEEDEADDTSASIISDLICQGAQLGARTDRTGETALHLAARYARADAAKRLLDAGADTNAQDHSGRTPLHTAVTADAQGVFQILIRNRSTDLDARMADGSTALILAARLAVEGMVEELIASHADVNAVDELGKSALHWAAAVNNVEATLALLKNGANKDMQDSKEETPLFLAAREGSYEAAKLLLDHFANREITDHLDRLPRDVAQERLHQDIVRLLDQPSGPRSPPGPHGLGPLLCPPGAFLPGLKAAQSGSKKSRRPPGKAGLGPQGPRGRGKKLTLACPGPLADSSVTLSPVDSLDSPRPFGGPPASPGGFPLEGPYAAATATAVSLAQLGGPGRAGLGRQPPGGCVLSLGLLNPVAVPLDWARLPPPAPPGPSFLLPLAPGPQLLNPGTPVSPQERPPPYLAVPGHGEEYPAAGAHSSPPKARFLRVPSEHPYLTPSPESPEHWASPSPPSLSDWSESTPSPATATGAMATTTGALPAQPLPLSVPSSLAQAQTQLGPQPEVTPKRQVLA
The nature of assay [20]: probe aEGFR binding to arrayed compounds – biochemical, biotinylated probe, 635/667 nm fluorescence, primary screen (AID 1097).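 Note: probe is a biotinylated anti-EGFR antibody binding compounds printed on slides; score combines fluorescence near 667 nm and signal to noise of each spot.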 The note with it: small-molecule microarray, higher = more signal.

For the molecule `C=C(COC)/C(=C/C[C@@H](OC(C)=O)c1ccc(CO)o1)c1cc(C(=O)OC)ccc1OC`, the composite z-score in assay [1] is -0.22; in assay [2] it was 0.707; in assay [3], -0.111; in assay [4], 0.851; in assay [5], -0.378; in assay [6], 1.46. Moreover, the composite z-score is 1.3 in assay [7]; -0.179 in assay [9]; -0.0994 in [10]; 1.02 in assay [11]; 1.81 in [15]; -0.166 in assay [17]. In addition, the figures for the composite z-score in assay [18], in assay [19] and in [20] were 1.07, 0.711 and -0.0828, respectively. Also, the z-score in assay [8] is 0.435 (inactive); in assay [12], 0.932 (inactive); in [13] it was 0.369 (inactive); in assay [14], 0.264 (inactive); in [16], 0.0184 (inactive).
Turning to `COCCOC(=O)N1C(=O)[C@@]2(c3cc(C#CC4=CCCCC4)ccc31)[C@H](c1ccc(O)cc1)N1[C@H](c3ccccc3)[C@H](c3ccccc3)OC(=O)[C@H]1[C@@H]2C(=O)NC[C@H](O)c1ccccc1`, the composite z-score in [1] is -0.217; in assay [2], 0.167; in assay [3], 0.0059; in assay [4] it was 0.824; in [5], 1.18; in assay [6] it was 1.3. In addition, the composite z-score is 1.2 in [7]; 0.443 in assay [9]; -0.174 in assay [10]; 1.56 in assay [11]; 2.51 in [15]; -0.003 in assay [17]. The figures for the composite z-score in assay [18], in [19] and in assay [20] were 0.782, 1.07 and 0.0397, respectively. Moreover, the z-score in assay [8] is 0.675 (inactive); in [12], 1.44 (inactive); in [13], 0.236 (inactive); in [14] it was 3.15 (inactive); in assay [16], 0.12 (inactive).
`CCOC(=O)C1=CCN(S(=O)(=O)c2ccc(C)cc2)C1c1ccccc1` (stereo not given): the composite z-score in assay [1] is -0.0137; in assay [2] it was 0.229; in assay [3], -0.0232; in assay [4] it was 0.535; in assay [5], 1.5; in assay [6], 1.44. For the same molecule, the composite z-score was determined as 1.2 in [7]; 0.439 in assay [9]; 0.113 in assay [10]; 1.03 in [11]; 2.93 in [15]; 0.38 in assay [17]. Further, the composite z-score in assay [18] was 0.216; in assay [19] it was 0.821; in [20], 0.227. The z-score was -0.158 (inactive) in assay [8]; -1.76 (inactive) in assay [12]; -0.849 (inactive) in assay [13]; 0.318 (inactive) in assay [14]; -0.4 (inactive) in assay [16].
`C=C(CCCC)C(=O)CC[C@H](OC(C)=O)c1ccc(OCCO)cc1`: the composite z-score in assay [1] is -0.222; in assay [2], -0.0212; in [3], -0.214; in [4], -0.253; in assay [5] it was -0.989; in [6], -0.189. Further, the composite z-score in assay [7] is -0.67; in [9] it was -0.358; in assay [10], 3.01; in [11], -0.0507; in assay [15], -0.835; in assay [17] it was -0.269. Besides, the figures for the composite z-score in assay [18], in assay [19] and in assay [20] were -0.469, -0.829 and -0.16, respectively. The z-score in [8] is 0.38 (inactive); in [12], -1.62 (inactive); in assay [13], -6.78 (inactive); in assay [14], -2.54 (inactive); in [16], 2.19 (inactive).
Take `CN(C)CCCCNC(=O)[C@H]1C[C@H]2C(=O)N[C@@H](CCCC[N+](C)(C)C)C(=O)N2[C@H]1c1ccc(O)cc1`: the composite z-score is -0.334 in assay [1]; 0.755 in assay [2]; -0.136 in [3]; -0.556 in [4]; -0.661 in [5]; -0.506 in assay [6]. Also, the composite z-score is 0.942 in assay [7]; -0.31 in assay [9]; -0.132 in assay [10]; 0.366 in [11]; -0.2 in assay [15]; -0.0011 in assay [17]. Further, the composite z-score in assay [18] was -0.0923; in [19], -0.529; in assay [20] it was -0.194. Further, the z-score in assay [8] is 3.25 (inactive); in assay [12] it was -0.838 (inactive); in [13], 0.0639 (inactive); in assay [14] it was -0.682 (inactive); in assay [16], 0.744 (inactive).
